Our source for the activation values is PubChem BioAssay AID504408 (Broad Institute, 2011).

About 5,200 (1.7%) of roughly 300,000 compounds were called active. The sample holds actives, similar compounds and a random draw of the others, so the mix is not that of the screen.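 Rule for the calls: active = mean replicate activation of at least 50% with a set share of replicates each reaching 50%; inconclusive = only one of those two conditions met; inactive = mean below 50% and too few replicates reaching it.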

The nature of the assay: HSF-1 response element luciferase induction – NIH3T3-HGL cells, MG132 stress, luminescence, single point, primary screen (AID 504408).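 Note: 0% = median of the neutral control wells and 100% = twice that signal.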 The settings on record: NIH3T3-HGL HSF-1 luciferase reporter, MG132, 8 h; at 9 µM; hits give high values; 100% = twice DMSO control signal. Background: In a reporter assay the amount or activity of a reporter protein is the signal.
As for `COc1cc2c(cc1OC)CN(C(=O)c1cc(S(=O)(=O)N3CCCCC3)ccc1Cl)CC2`, the activation is 31.4% (inactive).

On to `N#C/C(=C(/O)COC(=O)COc1ccc(Cl)cc1)c1nc2ccccc2[nH]1`, for which the activation was 25.2% (inactive).

For the molecule `CC(=O)c1c(C)[nH]c(C(=O)COC(=O)CCOc2ccc(C)cc2)c1C`, the activation was -0.193% (inactive).

For `Cc1ccc2nc(N3CCN(C(=O)c4ccco4)CC3)sc2c1`, the activation was 12.9% (inactive).

Consider `CC(=O)c1ccc(NC(=O)C2CCCN2S(=O)(=O)c2cccs2)cc1` (centres undefined), for which the activation was -4.67% (inactive).

Regarding `CCn1c(SCC(=O)Nc2ccc3c(c2)OCCO3)nnc1C(C)C`, the activation is -3.33% (inactive).

Take `O=C(CSc1ccc(-c2cccs2)nn1)Nc1ccccc1F`: the activation is -2.98% (inactive).

As to `CC(=O)Nc1ccc(N2C(=O)C3C4CC(=O)C(c5ccccc54)C3C2=O)cc1` (centres undefined), the activation is 63.1% (active).

With `CCC(C)NC(=O)C1c2ccccc2C(=O)N1Cc1ccccc1` (centres undefined), the activation was 16.4% (inactive).

As for `O=C(c1cc2ccccc2s1)N1CCN(c2ccccn2)CC1`, the activation is -12% (inactive).

For the molecule `CSCCC(NC(=O)c1ccco1)C(=O)Nc1cc(C)ccn1` (centres undefined), the activation was 4.08% (inactive).

On to `CN(CC(=O)Nc1ccccc1Cl)C(=O)c1ccccc1SCC(=O)N1CCCC1`, for which the activation was 15.5% (inactive).

In the case of `O=C(CCCN1C(=O)/C(=C\c2ccco2)SC1=S)Nc1cccc2ccccc12`, the activation is 14.2% (inactive).

For `COc1ccccc1CNS(=O)(=O)c1cc2c3c(c1)CCC(=O)N3CCC2`, the activation is 14.6% (inactive).

`Cc1ccc(OCC(=O)Nc2ccc(N3CCN(C(=O)c4ccco4)CC3)cc2)c(C)c1`: the activation was 67.8% (active).

Turning to `COc1ccc(C2CC(c3cccs3)=NN2c2ccccc2)cc1` (centres undefined), the activation was 67.4% (active).

On to `O=C1CN(c2nc(-c3ccccc3)c3cc(Br)ccc3n2)c2ccccc2N1`, for which the activation is -21.4% (inactive).

Regarding `Cc1ccc2c(=O)cc(C(=O)NCCc3ccc(S(N)(=O)=O)cc3)oc2c1C`, the activation is 62.8% (active).

Consider `CN(C)CCCNC(=O)/C=C/c1ccc(OCc2c(F)cccc2Cl)cc1`, for which the activation was -16.4% (inactive).

Regarding `O=C(CSCc1ccc(Br)cc1)Nc1ccc(S(=O)(=O)N2CCCCCC2)cc1`, the activation was 25.6% (inactive).

`Cc1ccc(-c2nc3ccccc3[nH]2)cc1N`: the activation is 36.7% (inactive).

For the molecule `CN(C)CCN(C(=O)CN1C(=O)c2ccccc2C1=O)c1nc2cc3c(cc2s1)OCCO3`, the activation was 16% (inactive).

For the molecule `Cc1cccc(Nc2nc3c(S(=O)(=O)c4ccccc4)nnn3c3ccccc23)c1C`, the activation was 8.48% (inactive).

Turning to `Cc1nc(=O)c(-c2ccccc2)c(C)n1-c1ccc(Br)cc1`, the activation was 1.48% (inactive).

For `Cc1onc(NC(=O)c2ccc([N+](=O)[O-])o2)c1Br`, the activation is 52.4% (active).

For the molecule `N#CC(=C1SC=CS1)c1nc(-c2ccccc2)cs1`, the activation is 44.5% (inactive).

For `COc1cccc(Nc2nc(N)c([N+](=O)[O-])c(NCc3ccco3)n2)c1`, the activation is 27.8% (inactive).

With `CCc1noc(C)c1C(=O)Oc1ccc(N(C)S(=O)(=O)c2ccc(C)c(C)c2)cc1`, the activation was -16.6% (inactive).

Take `O=C(COC(=O)c1ccccn1)NNC(=O)c1ccc([N+](=O)[O-])cc1`: the activation is 5.44% (inactive).

Take `CCCc1cc(C(=O)Nc2ccc(Cl)cn2)cs1`: the activation was 43.8% (inactive).

As for `Cc1ccc(CNS(=O)(=O)CCNC(=O)c2ccccc2)cc1`, the activation was -0.388% (inactive).

As for `O=C(CCN1C(=O)c2ccccc2C1=O)C1=NN[C@@H]2C(=O)N(c3ccc(F)cc3)C(=O)[C@H]12`, the activation is 67.2% (active).

As for `O=C(NCCc1c[nH]c2ccccc12)c1cc2ccccc2oc1=O`, the activation was 62.1% (active).

Turning to `CCOC(=O)C1=C(CN2CCc3ccccc32)NC(=O)NC1c1cc(C)ccc1C` (centres undefined), the activation is 15.2% (inactive).

With `CC(C)NC(=S)N1CCN(C(c2ccccc2)c2ccccc2)CC1`, the activation was 13.7% (inactive).

As for `OCc1ccc(-c2ccccc2)c(-c2ccccc2)c1`, the activation was -0.0415% (inactive).

Take `O=C(CCCN=C1NS(=O)(=O)c2ccccc21)OCC(=O)c1ccc(F)c(F)c1`: the activation was -1.2% (inactive).

Consider `CCN(CC(=O)Nc1cc(Cl)ccc1C)C(=O)CN1C(=O)NC2(CCCC2)C1=O`, for which the activation is -8.94% (inactive).

Turning to `CCOC(=O)c1sc(C)c2c1NC(C)(c1cccc3ccccc13)NC2=O` (centres undefined), the activation is 97.8% (active).

For the molecule `CC(OC(=O)CCCc1c[nH]c2ccccc12)C(=O)Nc1ccc(S(N)(=O)=O)cc1` (centres undefined), the activation is 8.99% (inactive).

Regarding `COc1ccc(OCCCC(=O)OC(C)C(=O)Nc2ccccc2[N+](=O)[O-])cc1` (centres undefined), the activation is 10.9% (inactive).

Regarding `CCOC(=O)c1sc(-c2cccc([N+](=O)[O-])c2)cc1N`, the activation is 24.4% (inactive).

Regarding `O=C(NCc1ccc2c(c1)OCO2)c1c(O)nc2sccn2c1=O`, the activation was 14.5% (inactive).

Take `O=C(Nc1ccc2c(c1)CCC2)c1ccc(Br)s1`: the activation is 71% (active).

Regarding `Cc1ccc(CSc2nc3[nH]ncc3c(=O)[nH]2)cc1`, the activation is 87.9% (active).

For the molecule `CC(C)OC(=O)c1ccc(COc2ccc3ccc(=O)oc3c2)o1`, the activation is 65.7% (active).

Consider `N#Cc1cccc(OC(=O)c2ccc3c(=O)n4c(nc3c2)CCC4)c1`, for which the activation is -0.984% (inactive).

Regarding `O=C(NC1CCCCC1)c1ccc(-c2ccc(Cl)cc2)o1`, the activation is 67.1% (active).

As for `CCCCC(=O)Nc1cc(C)c2c(=O)oc3ccccc3c2n1`, the activation is 6.46% (inactive).

Take `COc1ccc(Cl)cc1NC(=O)CN(C)C(=O)CCCc1c[nH]c2ccccc12`: the activation was 60.8% (active).

Consider `NC(=O)c1ccsc1NC(=O)c1ccco1`, for which the activation was 26.5% (inactive).

In the case of `CCN1C(=O)[C@@H]2[C@@H](c3ccc(-c4ccc(OC)cc4)c(OC)c3)N3CCC[C@@]3(C(=O)OC)[C@@H]2C1=O`, the activation is 14.7% (inactive).

For the molecule `COc1ccc(/C=C(/NC(=O)c2ccc(C)cc2)c2nc3ccccc3[nH]2)cc1OC`, the activation is -0.506% (inactive).

Turning to `Cc1ccc(-c2csc(NC3OC(=O)c4ccccc43)n2)cc1` (centres undefined), the activation was 81.1% (active).

Regarding `Cc1ccc2nc(-c3ccc(Br)cc3)cn2c1`, the activation was -34.2% (inactive).

For `O=C(Nc1ncccc1O)c1ccc(S(=O)(=O)N2CCCCCC2)cc1`, the activation was 3.69% (inactive).

Regarding `Cc1ccc(-n2nc(C)c(/C=N/NC(=O)c3cccs3)c2Cl)cc1`, the activation was -8.54% (inactive).

In the case of `O=S(=O)(Nc1ccc(-c2ccc(N3CCOCC3)nn2)cc1)c1cc(Cl)ccc1Cl`, the activation was 12.9% (inactive).

For `CCC(C)N(C(=O)Cn1nc(C)c([N+](=O)[O-])c1C)C1CCS(=O)(=O)C1` (centres undefined), the activation is -1.43% (inactive).

Take `COc1ccc(C(=O)OCC(=O)c2ccc(Cl)s2)c(OC)c1OC`: the activation is 3.84% (inactive).

As for `Nn1cnnc1N/N=C/c1cc([N+](=O)[O-])c(Cl)cc1Cl`, the activation is 56.4% (active).

As to `CCOc1ccc(NC(=S)N2CCC(N(C)CC3CCCO3)CC2)cc1` (centres undefined), the activation is -6.15% (inactive).

Turning to `CCOc1cc(/C=C2\SC(N3CCCCC3)=NC2=O)ccc1O`, the activation is 34.2% (inactive).

On to `Cc1c(C)n2c(SCC(=O)NC3CCCC3)nnc2[nH]c1=O`, for which the activation was -15.2% (inactive).

In the case of `Oc1ccc(CN2CCN(c3ncccn3)CC2)cc1`, the activation was 7.28% (inactive).

As to `Cc1n[nH]c(=O)c2c(NC(=O)CSc3ccccc3F)oc(C)c12`, the activation is 6.59% (inactive).

`O=C(O)C1C2C=CC(C2)C1C(=O)NCc1ccccc1` (centres undefined): the activation was -13% (inactive).

As for `NC(=O)c1ccccc1N=Cc1ccc2ccccc2c1`, the activation was 75.3% (active).

For `O=C(NCCNc1ccccc1[N+](=O)[O-])c1ccccc1F`, the activation is 55.9% (active).

In the case of `CCOC(=O)c1c(NC(=O)C2CC=CCC2C(=O)O)sc(C)c1CC` (centres undefined), the activation was -15% (inactive).

In the case of `Cc1cn(COC/C=C/c2ccccc2)c(=O)[nH]c1=O`, the activation is -6.12% (inactive).

For the molecule `Cc1cc(OCC(=O)N(C)c2c(N)n(Cc3ccccc3)c(=O)[nH]c2=O)c(C(C)C)cc1Cl`, the activation was -0.115% (inactive).

Consider `COc1ccc2oc(C(=O)NCc3ccco3)c(C)c2c1`, for which the activation is 6.69% (inactive).

On to `COc1ccc(S(=O)(=O)Nc2ccc3oc(C)c(C(C)=O)c3c2)cc1`, for which the activation was -13% (inactive).

Consider `Cc1cccc(C(=O)NCC(=O)OCC(=O)N2CC3(C)CC2CC(C)(C)C3)c1` (centres undefined), for which the activation is 15.9% (inactive).

Consider `COc1ccc(NC(=O)CN(C)C(=O)CC2CCCCC2)cc1`, for which the activation was 0.174% (inactive).

Take `CCOc1ncccc1C(=O)NNC(=O)c1cccc(S(=O)(=O)Nc2ccccc2OC)c1`: the activation was -1.67% (inactive).

As to `CCOC(=O)C(C)n1cnc2sc(C)c(C)c2c1=O` (centres undefined), the activation is 6.07% (inactive).

Consider `Cc1onc(-c2c(F)cccc2Cl)c1C(=O)N(C)CC(=O)Nc1cccc(F)c1`, for which the activation was -3.94% (inactive).

Turning to `NC(=O)COC(=O)/C=C/c1ccc2ccccc2n1`, the activation is -46.9% (inactive).

Turning to `COc1ccc(CNC(=O)C(=O)N2CCC3(CC2)OCCN3S(=O)(=O)c2ccc(C)cc2)cc1`, the activation is 2.08% (inactive).

With `CCOc1ccc(S(=O)(=O)N2CCN(C(=S)NCC3CCCO3)CC2)cc1` (centres undefined), the activation was -5.36% (inactive).

Regarding `CC(=O)c1nn(-c2ccc(C)cc2)cc1C(=O)c1cccc(Br)c1`, the activation is -31.9% (inactive).

Take `O=C1CC(c2ccccc2)CC(O)=C1C=NCCN1CCOCC1` (centres undefined): the activation was -5.8% (inactive).

Take `CCN(CC(=O)Nc1c(F)cccc1F)C(=O)C1CCC1`: the activation is -4.88% (inactive).

Consider `Nc1nonc1-n1nnc(C(=O)N/N=C/c2ccccc2O)c1CN1CCCC1`, for which the activation is 12.4% (inactive).

On to `Cc1cccc(C)c1OCC(=O)NC(Cc1c[nH]c2ccccc12)C(=O)O` (centres undefined), for which the activation is 0.58% (inactive).

Take `COc1ccc(/C=C/C(=O)NC(=S)NN2CCCCC2c2cccnc2)cc1` (centres undefined): the activation was 13.9% (inactive).

As for `O=[N+]([O-])c1cc(Br)c(O)c(/C=N/Nc2nc3ccccc3s2)c1`, the activation was 57.3% (active).

Consider `CC(NC(=O)c1ccccc1SCC(=O)N1CCCC1)c1ccccc1` (centres undefined), for which the activation is -5.63% (inactive).

As to `O=c1[nH]c(CSc2ncc(-c3ccc(F)cc3)n2Cc2ccco2)nc2ccccc12`, the activation was 41.8% (inactive).

For the molecule `Cc1onc(-c2ccccc2Cl)c1C(=O)OCc1nnc(-c2ccccc2)o1`, the activation is 23.4% (inactive).

Turning to `COc1ccc(C(=O)CCC(=O)Nc2cccnc2)c(OC)c1`, the activation is 11.9% (inactive).

As for `COc1ccc2[nH]cc(/C=C(/C#N)S(=O)(=O)c3ccccc3)c2c1`, the activation was 0.918% (inactive).
